# The campaign covered roughly 6,200 compounds. About 2,900 (47%) were called active. So high a share suggests a set chosen from earlier hits. Some of the results follow. Values without a mark were called inactive. Rule as the data show it: active = inhibition above about 50%; inactive = the rest.
# Test: Mycobacterium tuberculosis growth inhibition, primary screen (AID 1259343)
# Details: inhibition: at 10 µM, stronger effect = higher value; outcome: 10 uM
row,SMILES,inhibition
1,COc1cccc(C(=O)NC(C)C23CC4CC(CC(C4)C2)C3)c1 (configuration not stated),62.8% (active)
2,CC(=O)NCc1ccc(C(=O)Nc2ccc(Br)c(C)c2)cc1,93.7% (active)
3,c1ccc(Sc2c(-c3ccccc3)nc3sccn23)cc1,34.5%
4,O=C(NS(=O)(=O)Cc1ccccc1)c1sccc1C1CC1,10.6%
5,CCN(CCS(=O)(=O)c1cc(Cl)ccc1Cl)CC(=O)NC(C)C,-1.76%
6,CCOC(=O)CSc1nnc(CNc2ccc(C)c(Cl)c2)n1C,94.2% (active)
7,CCc1nc(C)c(C(=O)Nc2ccc(CCC(F)(F)F)cc2)s1,66.2% (active)
8,C=CCN=c1scc(-c2ccc(C)cc2)n1N=C(C)c1cccnc1,84.7% (active)
9,Nc1ccc(Cl)c(-c2nc3ccccc3o2)c1,-33.1%
10,Cc1cc(C(C)(C)C)cc(C)c1CCN1CN(CCO)c2nc3ccccc3n2C1,66.6% (active)
11,COC(=O)COc1cc(Cl)c(Cl)cc1Cl,77.4% (active)
12,FC(F)(F)c1cc(-c2ccc(Cl)cc2)nc(-n2cccn2)n1,61.6% (active)
13,C=CCNC(=O)C=Cc1cccs1,92.6% (active)
14,S=c1ccss1,101% (active)
15,Cc1ccccc1C1CCCN(C(=O)c2cc(COc3cccc4cnccc34)on2)C1 (configuration not stated),46.4%
16,CCN(CC)CCN1CCN(c2ccnc3c(-c4cc(C(F)(F)F)cc(C(F)(F)F)c4)cnn23)CC1,37.6%
17,Cc1ccc(Cl)c2sc(N3CCNCC3)nc12,100% (active)
18,Cc1nn(S(=O)(=O)c2cccc([N+](=O)[O-])c2)c(C)c1S(=O)(=O)N1CCCC(C)C1 (configuration not stated),-15.4%
19,Cc1nc(NC(=O)CNC(=O)Cc2cccc(F)c2)sc1SCC#N,81.8% (active)
20,O=c1c(Cl)c(Cl)cnn1Cc1cc(-c2cccs2)on1,99.8% (active)
21,O=C(CCc1cccs1)N1CCOC(CCCc2ccccc2)C1 (configuration not stated),34.9%
22,N#Cc1ccc(NS(=O)(=O)c2ccc(F)cc2)cc1,77.8% (active)

row,SMILES,inhibition
1,Cc1cc(NC(=O)CN2CCN(CC3CCCO3)CC2)ccc1Cl (configuration not stated),66.5% (active)
2,CN(C)C=Nc1nc(-c2ccc3ccccc3c2)cs1,-25.4%
3,Cc1noc(CNC(C)(C)Cc2ccc(Br)cc2)n1,-9.14%
4,Cc1[nH]n(-c2nc3ccccc3s2)c(=O)c1C=NC(C)c1ccccc1 (configuration not stated),86.9% (active)
5,O=C(O)c1cc([N+](=O)[O-])ccc1NCCCc1ccccc1,-0.63%
6,CCC(C)NC(=O)c1cnc(N2CCN(c3ccccc3[N+](=O)[O-])CC2)nc1OC (configuration not stated),2.36%
7,COc1ccccc1C1(O)CCN(CCCn2c3ccccc3c3ccccc32)CC1,51.9% (active)
8,O=C(C=Cc1ccc(Br)o1)NC1CCCCCC1,89.5% (active)
9,Cn1c(=NN=Cc2ccc(OC(F)F)cc2)sc2ccccc21,-24.6%
10,Cc1nc(C)c(Cc2ccccc2Cl)c(N2CCN(C(=O)c3cccc(Br)c3)CC2)n1,29.3%
11,Cc1csc(SCc2cc(=O)c(OC(=O)c3ccc(C)c(C)c3)co2)n1,-15%
12,O=C(Nc1ccc(Oc2ccccc2F)cc1)C1CCN(Cc2cccc3c2OCO3)CC1,93.3% (active)
13,OC(c1cc(F)cc(Cl)c1)c1ncc(-c2ccc(Cl)cc2)[nH]1 (configuration not stated),86.1% (active)
14,O=C(Nc1ccc(Oc2ccccc2)cc1)C1CC(=O)N(C2CC2)C1 (configuration not stated),66.1% (active)
15,Cc1ccc(F)cc1NS(=O)(=O)c1cc(Cl)sc1Cl,94.1% (active)
16,C=CCN=c1scc(-c2ccco2)n1N=Cc1cc(OC)ccc1O,16%
17,O=c1cc(CNc2cccc(F)c2)nc2sc3c(n12)CCCC3,30.1%
18,Clc1ccc(Cn2ncc3c(N4CCCC4)ncnc32)cc1,65.3% (active)
19,CCOC(=O)C1CCCN(c2oc(-c3ccc(Cl)cc3)nc2C#N)C1 (configuration not stated),12.5%
20,NS(=O)(=O)c1ccc(N2CCN(c3cccc(Cl)c3)CC2)nc1,52.9% (active)
21,O=C(O)c1cnc(/C=C/c2cccc(C(F)(F)F)c2)s1,-17.4%
22,Cc1ccc(OP(N)(=O)Oc2ccc(C)cc2)cc1,-4.77%

row,SMILES,inhibition
1,O=C(Cc1cc(-c2cc3ccccc3o2)on1)NCCC1=CCCCC1,32.4%
2,CCOC(=O)CSc1ccc(NC(=O)c2ccc(C)cc2)nn1,93.7% (active)
3,Brc1ccc(NN=C(N=Nc2nn[nH]n2)c2ccccc2)cc1,29.1%
4,O=C(c1scc2c1CCCC2)N1CCCC1,16.9%
5,N#Cc1cccc(OCCN2CCCc3cc(F)ccc32)c1,36.8%
6,Cc1nc([N+](=O)[O-])cn1CCC(=O)NOCc1ccccc1,-5.24%
7,CCSc1nnc(NC(=O)Cc2ccccc2Cl)s1,95.5% (active)
8,O=C(NNC(=O)c1ccc(COc2ccccc2)o1)c1ccco1,59.7% (active)
9,Cc1ccc(C)c(OCCN(C)Cc2nc3ccccc3n2C)c1,83.1% (active)
10,c1ccc(-c2cnc(CN3CCSc4ccccc43)o2)cc1,26%
11,CCc1cc(C(=O)O)c(NC(=O)c2ccccc2C)s1,18.1%
12,O=S(=O)(/C=C/c1ccccc1)Nc1ccccc1C(F)(F)F,78.4% (active)
13,O=C(CSC1=NCCS1)N1c2ccccc2Sc2ccccc21,27.6%
14,C#CCOc1cccc(NC(=O)CSC2CCS(=O)(=O)C2)c1 (configuration not stated),84.6% (active)
15,Cc1ccc(NC2CCCN(C(=O)c3cccs3)C2)cc1C (configuration not stated),59.6% (active)
16,C=CCNC(=S)NN=C1C=C(C)CC(C)(C)C1,103% (active)
17,N#Cc1c(SCc2ccccc2Cl)sc2c(=O)[nH]c(=O)[nH]c12,67.2% (active)
18,COCc1nc(N2CCNCC2)c2c3c(sc2n1)CCCC3,94.1% (active)
19,COC(=O)c1ccc(CSc2ncnc3c2nnn3Cc2ccccc2)o1,26.9%
20,CCn1c(=S)[nH]c2sc3c(c2c1=O)CCC(C)C3 (configuration not stated),21.2%
21,S=c1[nH]nc(SCC#Cc2ccccc2)s1,47.6%
22,N#Cc1c(-c2ccc(Br)cc2)csc1N1CCCCC1,38.9%

row,SMILES,inhibition
1,Cc1ccccc1-c1ncc(CN2CCCC2c2nonc2C)s1 (configuration not stated),27.5%
2,COc1ccccc1OCCCOc1ccc(F)cc1,35.7%
3,c1ccc(C2=NN3C(C2)c2ccccc2OC32CCCC2)cc1 (configuration not stated),32%
4,CC(C)(C)OC(=O)NNC(=O)C=Cc1ccco1,-8.19%
5,COc1ccccc1N1CCN(Cn2nc(C3COc4ccccc4O3)oc2=S)CC1 (configuration not stated),49.9%
6,COCC(C)NC(=O)c1cccc(Oc2cccc(C(F)(F)F)c2)c1 (configuration not stated),38.2%
7,O=C(CC1SC(=NCc2ccco2)NC1=O)Nc1ccc(OC(F)(F)F)cc1 (configuration not stated),21.7%
8,O=C(c1cc2cc(Cl)ccc2o1)N1CCN(S(=O)(=O)c2ccccc2Cl)CC1,42.3%
9,NC(=N/N=C\c1ccc(Cl)cc1)N/N=C\c1ccc(Cl)cc1,101% (active)
10,Cc1c[nH]c(=O)n1-c1ccc(C(=O)N2CCCC2c2ccccc2)cc1 (configuration not stated),-8.28%
11,Cc1ccc(-n2ccnc(NCC(C)c3ccccc3)c2=O)cc1C (configuration not stated),68.9% (active)
12,O=C(C(Br)=CNc1ccc(Cl)c(Cl)c1)C(F)(F)F,87% (active)
13,CC(=O)Nc1nc(COc2ccc(Cl)cc2Br)cs1,41.2%
14,O=C(/C=C/c1ccccc1)c1ccc(O)cc1O,96.2% (active)
15,CCOc1ccc(OCCOc2cccc(C(F)(F)F)c2)cc1,84.9% (active)
16,O=C1c2ccccc2C(=O)N1CC1CC2C=CC1C2 (configuration not stated),38.1%
17,O=C(CCS(=O)(=O)c1ccccc1F)Nc1ccc(I)cc1,80.2% (active)
18,CCN1CCc2c(sc(NC(=O)c3ccc(OC)cc3)c2-c2nc3ccccc3s2)C1,inactive
19,Cc1cnc(NC(=O)C2=C(O)c3ccccc3S(=O)(=O)N2C)s1,34.9%
20,FC(F)Oc1ccc(-c2csc(=Nc3cccnc3)n2C2CC2)cc1,80.6% (active)
21,O=C(c1csc(-c2cccnc2)n1)N1CCOC(c2ccc(Cl)cc2)C1 (configuration not stated),61% (active)
22,CC(C)Oc1ncccc1CNC(=O)N1CCc2ccccc21,28.7%

row,SMILES,inhibition
1,CC(NC(=O)c1ccc(Cl)c([N+](=O)[O-])c1)c1ccccc1 (configuration not stated),100% (active)
2,CN1N=C(c2ccc(F)c(F)c2)CSC1=NCc1ccccc1,18.9%
3,Cc1c(CCCl)c(Cl)n2c(nc3ccccc32)c1C#N,56.3% (active)
4,Cc1ccc(C(C)NC(=O)Nc2ccc(C#N)c(Cl)c2)o1 (configuration not stated),89.3% (active)
5,COc1ccc2cc(C(=O)NNC(=O)c3ccccn3)c(C)nc2c1,0.1%
6,CN(Cc1nc2c(s1)CCCC2)C(=O)c1cc(COc2ccc(-n3cncn3)cc2)on1,85.4% (active)
7,CCCCc1ccc(Nc2nnc(SCC(=O)NCC)s2)cc1,83.3% (active)
8,c1ccc2[nH]c(CCC3CCCCC3)nc2c1,-43.3%
9,O=C(NCc1ccco1)C12CC3CC(CC(C3)C1)C2,98.1% (active)
10,CCc1ccc(NCC(=O)Nc2ccc(I)cc2C)cc1,53.6% (active)
11,O=C1Oc2ccccc2C1=Cc1c(Cl)cccc1Cl,59% (active)
12,CC(C)C(=O)Nc1ccc(OCC(F)(F)F)c(C#N)c1,-16.8%
13,CCCc1cc(=O)[nH]c(SCCOc2ccc(Br)cc2)n1,18.1%
14,CC(O)c1cnc(-c2ccc(Br)cc2)s1 (configuration not stated),35.9%
15,CC(C)c1cc(=O)[nH]c(-n2nc(-c3cccs3)cc2NC(=O)c2cccs2)n1,99.1% (active)
16,CC(C)(C)OC(=O)N1CCc2cc(NC(=O)C(=O)NC3CC3)ccc21,74.5% (active)
17,COc1ccc(/C=N\n2c(-c3ccc(Cl)cc3)csc2=N)cc1,38.1%
18,CCc1cc(=O)[nH]c(-n2nc(C)cc2NC(=O)c2ccc3ccccc3c2)n1,101% (active)
19,O=C1C2=C(Nc3ccccc3SC2c2cccs2)c2ccccc21 (configuration not stated),21.4%
